PubChem BioAssay (Tox21)
Unmarked numbers belong to inactive results. Records with an inconclusive call do not appear. Where a call stands in place of a potency, no number is given. Activity calls are given as the source filed them. Unless noted, the call rests on the fitted dose curve.

Legend:
[1] = Nuclear factor erythroid 2-related factor 2/antioxidant responsive element (Nrf2/ARE) small molecule agonists: qHTS cell viability counter screen in human keratinocytes (AID 1919968; active means well fitted curve in the direction sought with a large enough effect in the repeat runs; an effect the other way counts as inactive or inconclusive; further: nearly all actives have a fitted effect of over 55% in size)
Outline: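 Seed 1,500 KeratinoSens cells per well, then incubate 5 h at 37 C/5% CO2. Add compounds in DMSO and incubate 23 h. Add CellTiter-Fluor, wait 1 h and read fluorescence.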

[2] = Nuclear factor erythroid 2-related factor 2/antioxidant responsive element (Nrf2/ARE) small molecule agonists: luciferase reporter gene qHTS assay in human keratinocytes (AID 1919969); further: nearly all actives have a fitted effect of over 35% in size; further: potency means the concentration at half of the fitted maximal effect
[3] = molecular target: Gonadotropin-releasing hormone receptor (Homo sapiens) (UniProt P30968); experiment: Human gonadotropin-releasing hormone receptor (GnRHR) small molecule agonists, calcium flux assay in GnRHR-HEK293 cells (AID 1920063); further: nearly all actives have a fitted effect of over 35% in size
Sequence of Gonadotropin-releasing hormone receptor (Homo sapiens) (P30968 whole entry, looked up): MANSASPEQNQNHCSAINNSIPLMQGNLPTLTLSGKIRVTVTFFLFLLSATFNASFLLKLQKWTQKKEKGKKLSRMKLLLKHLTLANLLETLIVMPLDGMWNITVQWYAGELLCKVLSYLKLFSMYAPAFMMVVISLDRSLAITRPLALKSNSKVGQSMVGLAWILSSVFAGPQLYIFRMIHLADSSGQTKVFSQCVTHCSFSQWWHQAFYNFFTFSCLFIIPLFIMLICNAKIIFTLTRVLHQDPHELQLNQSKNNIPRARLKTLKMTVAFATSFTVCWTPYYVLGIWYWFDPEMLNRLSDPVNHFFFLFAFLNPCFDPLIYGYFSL
Outline: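 Cells: HEK293 stably expressing human GnRHR. Steps: overnight (18 h) culture, 1 h calcium dye loading at 37 C, compound addition, kinetic fluorescence read at 480/540 nm. Each compound tested at 15 concentrations in triplicate.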

[4] = molecular target: KiSS-1 receptor (Homo sapiens) (UniProt Q969F8); experiment: Human kisspeptin (KISS1R) small molecule agonists, calcium flux assay in KISS1R-HEK293 cells (AID 1920064; active means well fitted curve in the direction sought with a large enough effect in the repeat runs; an effect the other way counts as inactive or inconclusive)
Sequence of KiSS-1 receptor (Homo sapiens) (Q969F8 whole entry, looked up): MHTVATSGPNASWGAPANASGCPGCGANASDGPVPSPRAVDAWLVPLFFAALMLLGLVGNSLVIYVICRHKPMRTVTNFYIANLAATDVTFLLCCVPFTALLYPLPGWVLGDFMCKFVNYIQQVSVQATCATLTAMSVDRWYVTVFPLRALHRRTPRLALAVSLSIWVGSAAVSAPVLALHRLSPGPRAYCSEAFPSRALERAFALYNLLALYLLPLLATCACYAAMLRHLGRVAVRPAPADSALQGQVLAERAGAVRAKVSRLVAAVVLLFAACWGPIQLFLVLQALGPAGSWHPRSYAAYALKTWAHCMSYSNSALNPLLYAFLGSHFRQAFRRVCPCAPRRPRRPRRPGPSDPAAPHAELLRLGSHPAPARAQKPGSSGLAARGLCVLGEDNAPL
Outline: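 Cells plated and incubated 18 h; dye added, 1 h at 37 C; compounds in DMSO pinned in; signal read at 480/540 nm every second for 3 min. Each compound tested at 15 concentrations in triplicate.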

[5] = G protein-coupled receptor (GPCR) small molecule agonists, calcium flux assay: HEK293 wild type cell line counter screen (AID 1920065)
Outline: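 Counter-screen of the Tox21 10K library for non-specific calcium release: dye-loaded cells received compounds in DMSO and were monitored by kinetic fluorescence (480/540 nm, 3 min). Fifteen concentrations, run in triplicate.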

[6] = p53 small molecule agonists, cell-based qHTS assay with human liver microsomes (AID 1963577);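 further: p53 response element beta-lactamase reporter cells with liver microsomes plus NADPH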
Outline: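 p53RE-bla cells; 5 h settle, 37 C/5% CO2; cpd + HLM 0.5 mg/mL + NADPH 0.5 mg/mL (final); 16 h 37 C; LiveBLAzer 2 h RT dark; fluorescence readout.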

[7] = p53 small molecule agonists, cell-based qHTS assay with rat liver microsomes (AID 1963578)
Outline: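 Rat liver microsome activation: microsomes 0.5 mg/mL, NADPH 0.5 mg/mL final; p53RE-bla cells, 16 h 37 C; LiveBLAzer readout, 2 h RT dark.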

[8] = p53 small molecule agonists, cell-based qHTS assay with human liver microsomes: qHTS cell viability counter screen (AID 1963579); further: nearly all actives have a fitted effect of over 45% in size
Outline: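 Luminescent CellTiter-Glo read-out, 30 min at room temperature, gauged cytotoxicity in p53RE-bla cells exposed 16 h at 37 C to DMSO-dissolved compounds with metabolic activation by human liver microsomes and NADPH, each 0.5 mg/mL final.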

[9] = p53 small molecule agonists, cell-based qHTS assay with rat liver microsomes: qHTS cell viability counter screen (AID 1963580); further: nearly all actives have a fitted effect of over 45% in size
Outline: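 p53RE-bla HCT-116 cells (4,000/well) rested 5 h at 37 C, then given Tox21 compounds in DMSO with rat liver microsomes (0.5 mg/mL final) plus NADPH (0.5 mg/mL final) for 16 h at 37 C. Viability read by CellTiter-Glo luminescence after 30 min at room temperature.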

[10] = p53 small molecule agonists, cell-based qHTS assay: qHTS cell viability counter screen (AID 1963581); further: nearly all actives have a fitted effect of over 45% in size
Outline: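 Cells: HCT-116 with p53 response element-driven beta-lactamase. Treatment: 16 h, 37 C, compounds in DMSO. Read: CellTiter-Glo luminescence after 30 min RT.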

[11] = p53 small molecule agonists, cell-based qHTS assay (AID 1963582; active means well fitted activation curve with a large enough effect in the signal ratio in the repeat runs, not every such curve was filed as active; the % refers to the signal ratio)
Outline: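 Quantitative HTS in p53RE-bla cells: after a 5 h settling period, compounds delivered in DMSO were left on cells for 16 h at 37 C, and reporter induction was measured as fluorescence following 2 h substrate loading.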

[12] = molecular target: 5-hydroxytryptamine receptor 2A (Homo sapiens) (UniProt P28223); experiment: 5-hydroxytryptamine receptor 2A (HTR2A) small molecule antagonists, cell-based qHTS assay (AID 1963586); further: nearly all actives have a fitted effect of over 45% in size
Sequence of 5-hydroxytryptamine receptor 2A (Homo sapiens) (P28223 whole entry, looked up): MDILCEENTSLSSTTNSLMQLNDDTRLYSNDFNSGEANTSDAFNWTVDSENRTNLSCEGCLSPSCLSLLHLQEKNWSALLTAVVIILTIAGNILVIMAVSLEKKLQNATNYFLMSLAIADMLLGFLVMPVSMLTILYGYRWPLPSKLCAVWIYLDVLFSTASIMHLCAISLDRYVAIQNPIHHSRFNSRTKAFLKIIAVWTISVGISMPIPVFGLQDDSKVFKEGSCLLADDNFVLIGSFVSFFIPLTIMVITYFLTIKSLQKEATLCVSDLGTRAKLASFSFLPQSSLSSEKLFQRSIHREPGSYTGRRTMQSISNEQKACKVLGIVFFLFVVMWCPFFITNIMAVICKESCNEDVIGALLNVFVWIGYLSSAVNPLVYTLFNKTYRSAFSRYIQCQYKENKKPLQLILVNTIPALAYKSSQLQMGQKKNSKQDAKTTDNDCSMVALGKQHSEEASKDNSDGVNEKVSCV
Outline: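 Antagonist-mode intracellular calcium assay: DOI (4 nM) added after 5 min compound pre-incubation at room temperature to dye-loaded HTR2A-CHO cells. Fluorescence followed for 3 min, sampled every second.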

[13] = molecular target: 5-hydroxytryptamine receptor 2A (Homo sapiens) (UniProt P28223); experiment: 5-hydroxytryptamine receptor 2A (HTR2A) small molecule agonists, cell-based qHTS assay (AID 1963587); further: nearly all actives have a fitted effect of over 30% in size; further: potency means the concentration at half of the fitted maximal effect
Outline: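 HTR2A-CHO cells, plated 18 h at 37 C/5% CO2, dye-loaded 1 h at 37 C; compounds in DMSO added by pin tool (agonist mode). Intracellular calcium flux read as kinetic fluorescence on FDSS over 2 min at 1 s intervals.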

[14] = molecular target: Muscarinic acetylcholine receptor M1 (Homo sapiens) (UniProt P11229); experiment: Cholinergic receptor muscarinic 1 (CHRM1) small molecule antagonists, cell-based qHTS assay (AID 1963588); further: nearly all actives have a fitted effect of over 40% in size
Sequence of Muscarinic acetylcholine receptor M1 (Homo sapiens) (P11229 whole entry, looked up): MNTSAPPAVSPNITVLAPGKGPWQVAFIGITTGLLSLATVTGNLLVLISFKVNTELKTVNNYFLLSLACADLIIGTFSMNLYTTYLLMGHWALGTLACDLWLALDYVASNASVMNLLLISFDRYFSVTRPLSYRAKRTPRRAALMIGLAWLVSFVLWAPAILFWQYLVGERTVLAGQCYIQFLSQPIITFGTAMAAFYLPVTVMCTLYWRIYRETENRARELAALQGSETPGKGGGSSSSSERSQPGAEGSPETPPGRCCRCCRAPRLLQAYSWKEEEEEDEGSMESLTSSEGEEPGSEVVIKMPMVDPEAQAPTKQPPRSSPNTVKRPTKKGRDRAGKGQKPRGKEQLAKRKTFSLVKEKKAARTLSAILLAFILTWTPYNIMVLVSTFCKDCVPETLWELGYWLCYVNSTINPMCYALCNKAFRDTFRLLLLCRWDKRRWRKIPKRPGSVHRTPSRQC
Outline: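 CHRM1-CHO calcium-flux assay, antagonist mode. Cells were seeded 18 h, dye-loaded 1 h at 37 C and given compound for 5 min at RT, then acetylcholine was added at 50nM. FDSS fluorescence was read 3 min; 15 concentrations, three runs.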

[15] = molecular target: Muscarinic acetylcholine receptor M1 (Homo sapiens) (UniProt P11229); experiment: Cholinergic receptor muscarinic 1 (CHRM1) small molecule agonists, cell-based qHTS assay (AID 1963589); further: nearly all actives have a fitted effect of over 35% in size
Outline: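 Agonist-mode qHTS in CHO cells stably carrying human muscarinic M1. Intracellular calcium is tracked by fluorescence every second after compound transfer; each compound runs at 15 concentrations in three independent runs.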

[16] = cAMP Responsive Elements (CRE) small molecule agonists, cell-based qHTS assay (AID 1963590)
Outline: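 Agonist mode qHTS in CRE-bla HEK 293T cells: compounds dosed from DMSO for 3 h at 37 C/5% CO2, followed by LiveBLAzer B/G FRET substrate for 2 h at room temperature.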

[17] = cAMP Responsive Elements (CRE) small molecule antagonists, cell-based qHTS assay (AID 1963591; active means well fitted inhibition curve with a large enough effect in the signal ratio in the repeat runs, not every such curve was filed as active; the % refers to the signal ratio)
Outline: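 Antagonist mode: test compounds are co-incubated with the adenylyl cyclase activator NKH477 (0.25 uM final) on CRE-bla HEK293T cells for 3 h at 37 °C, followed by LiveBLAzer substrate loading.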

[18] = molecular target: Beta-2 adrenergic receptor (Homo sapiens) (UniProt P07550); experiment: Adrenergic beta2 receptor (ADRB2) small molecule antagonists, cell-based qHTS assay (AID 1963592); further: series mostly up to about 92 µM; nearly all actives have a fitted effect of over 50% in size
Sequence of Beta-2 adrenergic receptor (Homo sapiens) (P07550 whole entry, looked up): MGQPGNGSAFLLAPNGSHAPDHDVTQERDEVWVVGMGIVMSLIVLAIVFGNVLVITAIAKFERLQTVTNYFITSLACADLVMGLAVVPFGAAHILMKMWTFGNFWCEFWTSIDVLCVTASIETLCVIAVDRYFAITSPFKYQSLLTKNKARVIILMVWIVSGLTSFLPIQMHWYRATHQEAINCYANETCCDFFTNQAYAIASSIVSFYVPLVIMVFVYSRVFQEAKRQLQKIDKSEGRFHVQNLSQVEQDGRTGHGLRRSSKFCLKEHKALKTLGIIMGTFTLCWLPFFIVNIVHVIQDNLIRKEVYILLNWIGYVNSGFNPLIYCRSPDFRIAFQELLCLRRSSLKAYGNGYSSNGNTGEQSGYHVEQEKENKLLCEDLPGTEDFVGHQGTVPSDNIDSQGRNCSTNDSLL
Outline: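 Cells (CHO, stable ADRB2 overexpression) incubated 18-20hr at 37C; compounds added from DMSO; agonist mix (1nM isoproterenol, 100uM IBMX, 25uM Ro-20-1724) added; 0.5hr RT; d2-cAMP and anti-cAMP-cryptate added; 1hr RT; 665/615 nm read.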

[19] = molecular target: D(2) dopamine receptor (Homo sapiens) (UniProt P14416); experiment: Dopamine D2 receptor (DRD2) small molecule agonists, cell-based qHTS assay (AID 1963594); further: nearly all actives have a fitted effect of over 35% in size
Sequence of D(2) dopamine receptor (Homo sapiens) (P14416 whole entry, looked up): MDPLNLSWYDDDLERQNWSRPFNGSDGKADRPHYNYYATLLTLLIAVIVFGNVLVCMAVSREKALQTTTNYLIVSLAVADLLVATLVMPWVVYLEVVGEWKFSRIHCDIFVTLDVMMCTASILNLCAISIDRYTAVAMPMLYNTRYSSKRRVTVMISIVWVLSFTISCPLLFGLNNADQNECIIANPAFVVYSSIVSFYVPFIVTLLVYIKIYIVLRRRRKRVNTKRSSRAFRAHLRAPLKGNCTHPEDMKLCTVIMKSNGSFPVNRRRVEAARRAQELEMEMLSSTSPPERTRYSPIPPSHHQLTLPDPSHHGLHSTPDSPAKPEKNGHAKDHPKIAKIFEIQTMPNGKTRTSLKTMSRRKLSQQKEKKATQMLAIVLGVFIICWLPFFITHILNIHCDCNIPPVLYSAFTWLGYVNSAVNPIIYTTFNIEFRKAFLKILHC
Outline: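 HEK293 cells stably expressing DRD2 were cultured 24 h at 37 C, then given Ro20-1724 (0.1 mM final) and compounds for 10 min at room temperature. NKH477 (200nM) was then added for 30 min. cAMP was read by HTRF.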

[20] = molecular target: D(2) dopamine receptor (Homo sapiens) (UniProt P14416); experiment: Dopamine D2 receptor (DRD2) small molecule antagonists, cell-based qHTS assay (AID 1963595; active means well fitted inhibition curve with a large enough effect in the signal ratio in the repeat runs, with a control signal flat; the % refers to the signal ratio)
Outline: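 HTRF cAMP read-out at 665 and 620 nm emission (340 nm excitation). Antagonist mode: compounds were tested against 12 nM quinpirole in DRD2-HEK293 cells, with 200 nM NKH477 raising cAMP and 0.1 mM Ro20-1724 blocking its breakdown.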

Row | SMILES | Potency [1] | Potency [2] | Potency [3] | outcome [4] | outcome [5] | Potency [6] | Potency [7] | Potency [8] | Potency [9] | Potency [10] | Potency [11] | Potency [12] | Potency [13] | Potency [14] | Potency [15] | Potency [16] | Potency [17] | Potency [18] | Potency [19] | Potency [20]
1 | CC(C)(C)C1=CC(=O)C(C(C)(C)C)=CC1=O | inactive | 26.6 µM (active) | inactive | inactive | inactive | inactive | inactive | inactive | inactive | inactive | inactive | inactive | 3.79 µM (active) | inactive | inactive | inactive | inactive | inactive | inactive | inactive
2 | CC(C)C1OCCN1CCOC(=O)NCCCCCCNC(=O)OCCN1CCOC1C(C)C (stereo not given) | inactive | inactive | inactive | inactive | inactive | inactive | inactive | inactive | inactive | inactive | inactive | inactive | inactive | inactive | inactive | inactive | inactive | inactive | inactive | inactive
3 | O=C(C(Cl)Cl)N1CCOC12CCCCC2 | inactive | inactive | inactive | inactive | inactive | inactive | inactive | inactive | inactive | inactive | inactive | inactive | inactive | inactive | inactive | inactive | inactive | inactive | inactive | inactive
4 | CCCCOC(=O)C(C)CC (stereo not given) | inactive | inactive | inactive | inactive | inactive | inactive | inactive | inactive | inactive | inactive | inactive | inactive | inactive | inactive | inactive | inactive | inactive | inactive | inactive | inactive
5 | COc1cc2c(cc1OC)CN(C(=O)[C@H](C)N[C@@H](CCc1ccccc1)C(=O)O)[C@H](C(=O)O)C2 | inactive | inactive | inactive | inactive | inactive | inactive | inactive | inactive | inactive | inactive | inactive | inactive | inactive | inactive | inactive | inactive | inactive | inactive | inactive | inactive
6 | CC(N)CCCC(C)(C)O (stereo not given) | inactive | inactive | inactive | inactive | inactive | inactive | inactive | inactive | inactive | inactive | inactive | inactive | inactive | inactive | inactive | inactive | inactive | inactive | inactive | inactive
